Targets with the largest changes are over-represented here; the source holds about 21,000 in all.
Compound: Cc1cc(ccc1-c1ccccc1)C(=O)N1CCCN(CC1)C(=O)CCl [compound 10]
Test: probe-labelled cysteine peptide fold change vs DMSO (competition) (log2 fold change); higher = less target engagement (more negative = stronger competition)
Settings: THP-1, incubation time: 4 h
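Also: competitive profiling in live THP-1 cells: cysteine peptides tagged with an iodoacetamide desthiobiotin (IA-DTB) probe, intensity after compound treatment relative to DMSO-treated cells.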

UniProt P27708, sequence (P27708 whole entry, looked up): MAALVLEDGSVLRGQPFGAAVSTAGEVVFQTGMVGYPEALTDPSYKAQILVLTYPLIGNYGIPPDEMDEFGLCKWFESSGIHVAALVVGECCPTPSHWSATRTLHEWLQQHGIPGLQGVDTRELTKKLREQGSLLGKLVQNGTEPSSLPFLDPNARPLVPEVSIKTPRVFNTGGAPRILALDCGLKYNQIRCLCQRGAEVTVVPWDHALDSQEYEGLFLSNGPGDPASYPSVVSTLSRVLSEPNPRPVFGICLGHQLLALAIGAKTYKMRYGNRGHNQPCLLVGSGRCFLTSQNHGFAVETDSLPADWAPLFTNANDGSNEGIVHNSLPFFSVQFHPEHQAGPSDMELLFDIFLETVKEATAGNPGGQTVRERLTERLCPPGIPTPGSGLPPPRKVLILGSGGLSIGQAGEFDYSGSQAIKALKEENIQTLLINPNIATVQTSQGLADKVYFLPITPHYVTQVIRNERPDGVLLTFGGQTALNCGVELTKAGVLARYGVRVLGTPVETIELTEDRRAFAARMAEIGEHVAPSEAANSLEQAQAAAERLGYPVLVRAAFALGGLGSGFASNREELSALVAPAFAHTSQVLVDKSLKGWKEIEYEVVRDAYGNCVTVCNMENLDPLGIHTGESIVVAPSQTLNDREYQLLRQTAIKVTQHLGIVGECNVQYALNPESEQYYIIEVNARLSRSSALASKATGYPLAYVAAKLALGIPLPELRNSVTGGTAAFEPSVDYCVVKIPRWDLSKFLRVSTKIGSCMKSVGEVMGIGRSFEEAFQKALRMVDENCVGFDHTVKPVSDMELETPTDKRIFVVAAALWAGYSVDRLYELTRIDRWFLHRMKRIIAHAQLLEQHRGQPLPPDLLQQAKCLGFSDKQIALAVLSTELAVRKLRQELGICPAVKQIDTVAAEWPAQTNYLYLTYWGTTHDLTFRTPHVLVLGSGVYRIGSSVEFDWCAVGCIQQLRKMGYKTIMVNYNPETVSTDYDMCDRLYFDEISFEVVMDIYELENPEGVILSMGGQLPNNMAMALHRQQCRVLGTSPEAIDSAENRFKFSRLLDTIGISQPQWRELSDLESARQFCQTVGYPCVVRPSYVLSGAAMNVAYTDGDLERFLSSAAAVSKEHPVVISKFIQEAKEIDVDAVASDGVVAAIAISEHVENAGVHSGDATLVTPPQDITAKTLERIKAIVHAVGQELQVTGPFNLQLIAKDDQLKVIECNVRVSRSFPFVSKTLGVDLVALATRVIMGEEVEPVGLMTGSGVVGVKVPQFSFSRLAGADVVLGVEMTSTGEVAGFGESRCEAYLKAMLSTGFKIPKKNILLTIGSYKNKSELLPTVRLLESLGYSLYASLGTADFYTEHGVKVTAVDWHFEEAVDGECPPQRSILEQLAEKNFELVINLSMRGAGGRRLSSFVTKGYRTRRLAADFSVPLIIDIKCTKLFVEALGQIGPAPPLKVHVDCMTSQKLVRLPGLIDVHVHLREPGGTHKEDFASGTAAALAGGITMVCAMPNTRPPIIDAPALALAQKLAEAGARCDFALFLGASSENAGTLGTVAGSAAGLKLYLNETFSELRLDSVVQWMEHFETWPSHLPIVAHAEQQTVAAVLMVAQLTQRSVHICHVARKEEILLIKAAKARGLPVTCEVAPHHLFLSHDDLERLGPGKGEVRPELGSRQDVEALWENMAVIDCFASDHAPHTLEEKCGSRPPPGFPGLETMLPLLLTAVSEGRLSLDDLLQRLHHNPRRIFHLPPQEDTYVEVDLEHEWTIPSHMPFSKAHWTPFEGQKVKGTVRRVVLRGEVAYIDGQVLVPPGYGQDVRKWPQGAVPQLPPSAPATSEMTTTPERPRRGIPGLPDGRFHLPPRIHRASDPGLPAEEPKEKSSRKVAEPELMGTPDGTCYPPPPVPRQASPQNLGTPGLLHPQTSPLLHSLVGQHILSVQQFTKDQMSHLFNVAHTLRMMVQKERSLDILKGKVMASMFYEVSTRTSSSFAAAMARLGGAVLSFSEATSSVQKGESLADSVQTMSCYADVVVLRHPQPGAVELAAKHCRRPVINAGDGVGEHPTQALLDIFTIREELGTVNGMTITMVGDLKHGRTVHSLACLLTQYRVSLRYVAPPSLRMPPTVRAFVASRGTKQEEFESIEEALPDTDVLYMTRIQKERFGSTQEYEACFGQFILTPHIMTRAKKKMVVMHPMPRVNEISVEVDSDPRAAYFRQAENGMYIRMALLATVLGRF
UniProt Q9HC52, sequence (Q9HC52 whole entry, looked up): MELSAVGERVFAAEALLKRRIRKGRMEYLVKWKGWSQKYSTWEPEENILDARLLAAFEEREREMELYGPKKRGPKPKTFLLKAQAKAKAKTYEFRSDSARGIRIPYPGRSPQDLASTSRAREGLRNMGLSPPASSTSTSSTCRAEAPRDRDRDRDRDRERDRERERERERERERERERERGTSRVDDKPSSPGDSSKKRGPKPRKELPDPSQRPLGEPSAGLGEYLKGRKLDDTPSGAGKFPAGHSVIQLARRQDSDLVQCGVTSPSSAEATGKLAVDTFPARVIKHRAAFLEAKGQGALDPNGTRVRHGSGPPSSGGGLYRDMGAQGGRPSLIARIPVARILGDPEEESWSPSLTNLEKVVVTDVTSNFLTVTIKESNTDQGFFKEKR
UniProt Q92851, sequence (Q92851 whole entry, looked up): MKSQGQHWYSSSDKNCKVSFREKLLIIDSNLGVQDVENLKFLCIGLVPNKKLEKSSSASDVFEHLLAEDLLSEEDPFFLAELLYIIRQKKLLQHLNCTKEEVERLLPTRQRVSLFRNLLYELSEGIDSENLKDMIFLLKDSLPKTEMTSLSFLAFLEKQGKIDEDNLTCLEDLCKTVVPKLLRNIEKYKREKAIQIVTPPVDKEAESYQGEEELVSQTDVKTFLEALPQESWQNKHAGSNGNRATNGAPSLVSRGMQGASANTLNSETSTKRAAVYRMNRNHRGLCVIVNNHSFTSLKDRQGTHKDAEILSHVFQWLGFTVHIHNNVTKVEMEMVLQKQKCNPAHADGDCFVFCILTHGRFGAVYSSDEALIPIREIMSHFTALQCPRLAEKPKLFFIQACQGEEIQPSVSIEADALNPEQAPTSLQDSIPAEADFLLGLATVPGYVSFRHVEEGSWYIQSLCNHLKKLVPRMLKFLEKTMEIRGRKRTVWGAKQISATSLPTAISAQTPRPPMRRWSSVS
UniProt Q5SW79, sequence (Q5SW79 whole entry, looked up): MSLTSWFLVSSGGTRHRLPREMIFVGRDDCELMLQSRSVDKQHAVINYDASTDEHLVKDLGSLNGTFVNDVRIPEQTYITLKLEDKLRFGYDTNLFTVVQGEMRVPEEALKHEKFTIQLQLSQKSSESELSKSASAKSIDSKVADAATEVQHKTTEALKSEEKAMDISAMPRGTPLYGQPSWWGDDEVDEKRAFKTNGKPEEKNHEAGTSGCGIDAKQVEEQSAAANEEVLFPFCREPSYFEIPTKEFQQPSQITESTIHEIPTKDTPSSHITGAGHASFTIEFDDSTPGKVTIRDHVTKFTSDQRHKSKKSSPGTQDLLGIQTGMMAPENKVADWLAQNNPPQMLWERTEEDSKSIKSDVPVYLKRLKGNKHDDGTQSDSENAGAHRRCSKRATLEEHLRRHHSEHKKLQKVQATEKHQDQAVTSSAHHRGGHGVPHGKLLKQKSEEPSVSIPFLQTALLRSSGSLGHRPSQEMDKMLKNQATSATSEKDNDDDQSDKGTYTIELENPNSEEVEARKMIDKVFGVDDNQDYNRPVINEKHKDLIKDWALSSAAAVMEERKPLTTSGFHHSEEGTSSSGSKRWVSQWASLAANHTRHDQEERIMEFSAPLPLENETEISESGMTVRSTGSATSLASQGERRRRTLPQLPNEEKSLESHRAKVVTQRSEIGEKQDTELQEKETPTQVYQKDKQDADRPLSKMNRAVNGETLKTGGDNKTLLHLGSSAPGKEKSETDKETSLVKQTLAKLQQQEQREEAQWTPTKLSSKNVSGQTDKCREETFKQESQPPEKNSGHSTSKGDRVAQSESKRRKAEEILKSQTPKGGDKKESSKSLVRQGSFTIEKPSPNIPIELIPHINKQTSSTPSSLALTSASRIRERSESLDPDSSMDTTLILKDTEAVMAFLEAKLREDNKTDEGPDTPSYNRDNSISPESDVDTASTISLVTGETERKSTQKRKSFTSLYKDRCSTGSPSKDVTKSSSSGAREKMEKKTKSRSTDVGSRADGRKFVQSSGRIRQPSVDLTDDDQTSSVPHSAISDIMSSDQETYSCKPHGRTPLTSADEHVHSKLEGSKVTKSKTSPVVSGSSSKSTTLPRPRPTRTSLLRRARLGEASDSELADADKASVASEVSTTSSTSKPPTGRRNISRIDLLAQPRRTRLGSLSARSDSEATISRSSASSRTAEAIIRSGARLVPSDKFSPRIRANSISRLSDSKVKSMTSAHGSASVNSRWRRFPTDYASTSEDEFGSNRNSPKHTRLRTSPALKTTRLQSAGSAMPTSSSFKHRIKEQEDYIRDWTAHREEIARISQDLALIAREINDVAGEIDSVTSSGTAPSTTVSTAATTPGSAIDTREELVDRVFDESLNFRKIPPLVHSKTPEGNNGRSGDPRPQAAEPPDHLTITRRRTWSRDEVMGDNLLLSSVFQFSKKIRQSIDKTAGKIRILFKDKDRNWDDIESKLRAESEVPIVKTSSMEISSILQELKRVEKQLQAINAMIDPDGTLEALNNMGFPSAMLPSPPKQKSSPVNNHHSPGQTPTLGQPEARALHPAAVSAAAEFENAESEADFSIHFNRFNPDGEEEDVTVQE
UniProt P21953, sequence (P21953 whole entry, looked up): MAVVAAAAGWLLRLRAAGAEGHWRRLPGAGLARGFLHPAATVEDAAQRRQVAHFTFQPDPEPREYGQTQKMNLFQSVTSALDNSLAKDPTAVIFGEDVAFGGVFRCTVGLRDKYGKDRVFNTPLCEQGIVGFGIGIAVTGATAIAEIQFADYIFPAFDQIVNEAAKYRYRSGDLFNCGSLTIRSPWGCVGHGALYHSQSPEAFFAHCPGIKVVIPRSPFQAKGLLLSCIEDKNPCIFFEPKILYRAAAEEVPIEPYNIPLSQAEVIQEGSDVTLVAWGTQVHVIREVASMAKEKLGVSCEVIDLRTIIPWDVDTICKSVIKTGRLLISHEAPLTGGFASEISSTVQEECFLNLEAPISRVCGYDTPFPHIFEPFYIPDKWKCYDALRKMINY

Row | Target | probe-labelled cysteine peptide fold change (10 µM) | probe-labelled cysteine peptide fold change (50 µM)
1 | BRAP_Q7Z569_47_TTLASAVACLEGK (UniProt Q7Z569) | -0.252 | -0.245
2 | BTBD10_Q9BSF8_86_TESQLTPCIR (UniProt Q9BSF8) | -0.608 | -1.07
3 | CEP192_Q8TEP8_1562_APVEVAPCADVVTR (UniProt Q8TEP8) | -0.611 | -0.285
4 | BOP1_Q14137_108_TTEEQVQASTPCPR (UniProt Q14137) | -0.185 | -0.638
5 | AVEN_Q9NQS1_169_EWDSEASCPK (UniProt Q9NQS1) | -0.857 | -2.39
6 | CBX4_O00257_185_EAPSPTCPDLGAK (UniProt O00257) | -0.129 | -0.0437
7 | CARD9_Q9H257_402_ADELQLQVFQCEAQLLAVEGR (UniProt Q9H257) | 0.18 | 0.639
8 | CBR1_P16152_122_DVCTELLPLIK (UniProt P16152) | 0.109 | 0.509
9 | BRIX1_Q8TDN6_52_RHATAEEVEEEERDRIPGPVCK (UniProt Q8TDN6) | -0.278 | -0.296
10 | CEPT1_Q9Y6K0_11+30_CGDSHPESPVGFGHMSTTGCVLNK (UniProt Q9Y6K0) | -1.98 | -2.17
11 | CDC45_O75419_267_HNHRNEDEENTLSVDCTR (UniProt O75419) | 0.0632 | -0.279
12 | CBX8_Q9HC52_142_NMGLSPPASSTSTSSTCR (UniProt Q9HC52) | -0.187 | -0.373
13 | CASP2_P42575_30_ILGVCGMHPHHQETLKK (UniProt P42575) | -0.432 | -1.14
14 | CHPF_Q8IZ52_243_YCHGGFGVLLSR (UniProt Q8IZ52) | -0.176 | 0.255
15 | BCKDHB_P21953_361_VCGYDTPFPHIFEPFYIPDK (UniProt P21953) | -0.0395 | 0.155
16 | CEPT1_Q9Y6K0_30_CGDSHPESPVGFGHMSTTGCVLNK (UniProt Q9Y6K0) | -2.38 | -2.51
17 | CASP10_Q92851_169_IDEDNLTCLEDLCK (UniProt Q92851) | -0.0609 | 0.0728
18 | CFL1_P23528_39_AVLFCLSEDK (UniProt P23528) | 0.0825 | 0.0485
19 | CDC42_P60953_105_EKWVPEITHHCPK (UniProt P60953) | -0.508 | -0.929

Row | Target | probe-labelled cysteine peptide fold change (10 µM) | probe-labelled cysteine peptide fold change (50 µM)
20 | CAD_P27708_2161_FGSTQEYEACFGQFILTPHIMTR (UniProt P27708) | 0.0378 | 0.111
21 | CDK5_Q00535_117_GLGFCHSR (UniProt Q00535) | 0.00449 | 0.158
22 | C17orf75_Q9HAS0_265_FLSVASLQGLIHEGTMTSLCMAMTEEQHK (UniProt Q9HAS0) | 0.0249 | -0.756
23 | CCAR2_Q8N163_515_RNAETPEATTQQETDTDLPEAPPPPLEPAVIARPGCVNLSLHGIVEDR (UniProt Q8N163) | 0.107 | -0.245
24 | BRD1_O95696_294_TDDDRWGHVVCALWIPEVGFANTVFIEPIDGVR (UniProt O95696) | -0.0156 | 0.0676
25 | CEP170_Q5SW79_30_EMIFVGRDDCELMLQSR (UniProt Q5SW79) | -0.075 | 0.0343
26 | CAMK2B_Q13554_116_EYYSEADASHCIQQILEAVLHCHQMGVVHR (UniProt Q13554) | -0.0191 | 0.141
27 | CELF2_O95319_174_GCAFVTFSTR (UniProt O95319) | 0.0275 | 0.0429
28 | CELF1_Q92879_119_CTENDIR (UniProt Q92879) | 0.0497 | 0.276
29 | CENPF_P49454_339_CRDELVR (UniProt P49454) | 0.481 | 0.506
30 | CHORDC1_Q9UHD1_86_ELCELK (UniProt Q9UHD1) | -0.0657 | 0.205
31 | BIRC6_Q9NR09_3773_TAIENATVAFFLQCISCHPNNQK (UniProt Q9NR09) | 0.213 | 0.136
32 | CBR1_P16152_226_ILLNACCPGWVR (UniProt P16152) | -0.103 | -0.297
33 | BHLHE22_Q8NFJ8_156_GSVAESSGGEQSPDDDSDGRCELVLR (UniProt Q8NFJ8) | -0.393 | -0.217
34 | CARM1_Q86X55_438_AGDTLSGTCLLIANK (UniProt Q86X55) | 0.0534 | 0.146
35 | CHORDC1_Q9UHD1_59_RTTDFSDFLSIVGCTK (UniProt Q9UHD1) | -0.167 | -0.292
36 | CBX1_P83916_156_CPQVVISFYEER (UniProt P83916) | 0.121 | -0.00934
37 | CAND1_Q86VP6_802_CVAALTR (UniProt Q86VP6) | 0.211 | -0.156

From the supplement of paper PMC12067093, “Discovery and optimisation of a covalent ligand for TRIM25 and its application to targeted protein ubiquitination” (Chemical Science, 2025)
